We go through 13 compounds from PubChem BioAssay.

Test [1] is described as follows: sensitizers of A549 cells to miR-34 induction, primary screen, imaging, A549 dox-inducible miR-34, nuclei and caspase counts (AID 1347080). The settings on record: A549 miR-34 inducible, Hoechst nuclei count, 48 h.
Test [2] deals with NAD(+) hydrolase SARM1 (Homo sapiens) (UniProt Q6SZW1). Kind of test: SARM1 TIR NADase inhibitors, cell lysate, NAD-Glo luminescence (AID 1508614;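 active means compound whose remaining NAD level is above about 45 nM, limit read from the data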). The note with it: SAM-TIR HEK293T lysate NADase, at 1 µM, stronger effect = higher value.
For test [3], the target named is Mitogen-activated protein kinase 7 (Homo sapiens) (UniProt Q13164). Description: ERK5 transactivation activators in reporter cells, primary screen, cell-based, HTS (AID 1508626;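 active means luciferase signal above three times the same-plate solvent-only control wells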;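 further: luciferase driven by Gal4-ERK5 fusion binding five Gal4 sites before minimal TATA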). The settings on record: HeLa Gal4-ERK5 transactivation, 18 h, at 5 µM, stronger effect = higher value.
Test [4] can be described thus: survival rescue of mitochondrial mutant cells in low glucose, primary screen, MELAS cybrids, Rieske KO mouse fibroblasts, CellTiter-Glo (AID 1508586;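 active means mean z-score across replicates of 1.96 or higher in either the MELAS or the Rieske mutant cell line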;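 further: z relative to plate mean and SD of compound and empty wells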). For orientation: ATP-based viability assays read luminescence as a measure of living cells.
Test [5] can be described thus: viability rescue of complex I mutant cybrids, primary screen, cell-based, galactose medium, ATP luminescence (AID 1645843;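 active means z-score of at least 1.8 in each of two replicates, scored against plate mean and spread of sample wells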;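 further: positive z means more ATP and so rescue of galactose-driven cybrid death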). The settings on record: complex I mutant cybrid cells, 72 h, stronger effect = higher value.
The nature of test [6]: inhibitors of Cryptococcus chitosan production, flow cytometry, Cibacron Brilliant Red staining (AID 1347148; call rule not given here;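 further: compound exposure lasted three days at 37 degrees C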). The note with it: Cryptococcus neoformans chitosan, stronger effect = lower value; at 10 µM unless noted. For orientation: In flow cytometry, cells or beads pass a laser one at a time.
Test [7] in a line: phospholipid biosynthesis inhibitors in animal cells, primary screen, cell-based, LOPAC library, screen 4 (AID 1347384; call rule not given here). The settings on record: phospholipid biosynthesis inhibition screen, at 10 µM.
Setting [8] is: stronger effect = lower value, cell number ratio, induced over uninduced.
Setting [9] is: measured here: relative caspase fold change +Dox/-Dox.
The mark [10] stands for this setting: measured here: total cells with miR-34 induction, stronger effect = lower value.
Setting [11] is: measured here: total cells without miR-34 induction.
Where [12] appears, read: MELAS cybrid survival, CellTiter-Glo 48 h, stronger effect = higher value.
Setting [13] is: Rieske KO mouse fibroblast survival, CellTiter-Glo 72 h.

Values joined by “and” are separate entries in the source; they are usually repeats but may differ in a detail not shown here. Equal values may be shown once. Active and inactive are the calls of the source.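 How the source made its calls, unless noted: active means compounds whose cell count with miR-34 switched on is under 0.7 times the count with it off; inactive means the rest.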

Chain of Mitogen-activated protein kinase 7 (Homo sapiens) (Q13164 whole entry, looked up, the tested form may be a part): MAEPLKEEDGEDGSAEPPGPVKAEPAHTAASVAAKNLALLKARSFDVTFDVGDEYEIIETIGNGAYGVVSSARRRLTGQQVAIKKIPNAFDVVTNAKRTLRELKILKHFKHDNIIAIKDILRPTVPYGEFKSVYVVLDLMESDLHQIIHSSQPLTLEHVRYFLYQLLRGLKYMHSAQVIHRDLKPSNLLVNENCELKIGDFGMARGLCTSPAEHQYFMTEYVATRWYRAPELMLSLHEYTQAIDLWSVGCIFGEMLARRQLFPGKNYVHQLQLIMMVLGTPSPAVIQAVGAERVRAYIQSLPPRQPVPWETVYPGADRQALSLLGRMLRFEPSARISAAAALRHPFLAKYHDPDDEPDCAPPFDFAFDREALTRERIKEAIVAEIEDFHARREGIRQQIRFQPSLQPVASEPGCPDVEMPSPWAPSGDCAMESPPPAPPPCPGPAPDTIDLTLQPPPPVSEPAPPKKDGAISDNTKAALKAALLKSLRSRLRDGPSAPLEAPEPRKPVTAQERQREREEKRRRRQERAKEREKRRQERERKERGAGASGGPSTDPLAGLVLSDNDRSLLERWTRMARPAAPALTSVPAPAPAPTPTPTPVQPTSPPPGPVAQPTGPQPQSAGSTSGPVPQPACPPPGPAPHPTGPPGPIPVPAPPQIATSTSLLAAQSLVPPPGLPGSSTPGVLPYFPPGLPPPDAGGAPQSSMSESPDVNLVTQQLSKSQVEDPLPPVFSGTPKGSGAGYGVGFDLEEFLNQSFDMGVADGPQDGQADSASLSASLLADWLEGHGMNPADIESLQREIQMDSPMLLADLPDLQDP
Chain of NAD(+) hydrolase SARM1 (Homo sapiens) (Q6SZW1 whole entry, looked up, the tested form may be a part): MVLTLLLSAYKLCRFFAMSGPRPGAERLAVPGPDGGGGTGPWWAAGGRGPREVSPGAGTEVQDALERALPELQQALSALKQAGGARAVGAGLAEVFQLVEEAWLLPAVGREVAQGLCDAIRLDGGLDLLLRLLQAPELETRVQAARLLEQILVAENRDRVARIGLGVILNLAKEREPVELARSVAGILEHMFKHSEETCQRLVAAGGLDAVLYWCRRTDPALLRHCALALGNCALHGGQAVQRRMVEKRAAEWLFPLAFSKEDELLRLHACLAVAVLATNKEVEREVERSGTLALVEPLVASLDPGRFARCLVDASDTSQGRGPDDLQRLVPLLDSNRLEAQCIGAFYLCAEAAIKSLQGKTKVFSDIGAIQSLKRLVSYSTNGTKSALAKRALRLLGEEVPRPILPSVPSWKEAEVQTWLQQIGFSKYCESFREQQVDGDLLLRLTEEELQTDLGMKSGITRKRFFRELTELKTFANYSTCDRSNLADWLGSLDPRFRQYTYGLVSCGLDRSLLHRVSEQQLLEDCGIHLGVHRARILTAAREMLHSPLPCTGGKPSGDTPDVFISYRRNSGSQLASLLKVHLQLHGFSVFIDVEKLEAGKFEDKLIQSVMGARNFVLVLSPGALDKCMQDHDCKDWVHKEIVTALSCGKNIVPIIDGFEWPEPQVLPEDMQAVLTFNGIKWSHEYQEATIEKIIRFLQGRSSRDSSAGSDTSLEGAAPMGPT

Turning to `COc1ccc(C2C(=O)c3ccccc3C2=O)cc1`, the fold change was 0.879 (inactive) in test [1] (setting [8]) and 2.05 in test [1] (setting [9]). For the same compound, the figures for the cell count in test [1] (setting [10]) and in test [1] (setting [11]) were 11100 and 12700, respectively. Further, the remaining NAD in test [2] is 10 nM (inactive). In test [3], the luciferase signal was 172 AU (inactive).

With `C[C@@H]1CN(c2c(F)c(F)c3c(=O)c(C(=O)O)cn(C4CC4)c3c2F)C[C@H](C)N1`, the fold change in test [1] (setting [8]) is 0.896 (inactive); in test [1] (setting [9]), 0.855. Besides, the results for the cell count in test [1] (setting [10]) and in test [1] (setting [11]) were 8680 and 9690, respectively. Moreover, the remaining NAD in test [2] was 10 nM (inactive).

Take `NC(=O)NC(=O)Cc1ccccc1`: the fold change in test [1] (setting [8]) is 0.88 (inactive); in test [1] (setting [9]), 0.863. Besides, the cell count in test [1] (setting [10]) was 11800; in test [1] (setting [11]) it was 13400. Further, the remaining NAD in test [2] was 10 nM (inactive). For the same compound, the luciferase signal in test [3] is 160 AU (inactive).

For `Cc1cc(C)cc(OCC2CNC(=O)O2)c1` (stereo not drawn), the fold change in test [1] (setting [8]) was 0.878 (inactive); in test [1] (setting [9]) it was 2.33. Further, the values for the cell count in test [1] (setting [10]) and in test [1] (setting [11]) were 10800 and 12400, respectively. Besides, the remaining NAD in test [2] was 10 nM (inactive). The luciferase signal in test [3] was 72 AU (inactive).

For `CCOC(N)=O`, the results for the fold change in test [1] (setting [8]) and in test [1] (setting [9]) were 0.875 (inactive) and 3.55, respectively. Also, the values for the cell count in test [1] (setting [10]) and in test [1] (setting [11]) were 11200 and 12800, respectively. Further, the remaining NAD in test [2] is 10 nM (inactive). In addition, the luciferase signal in test [3] is 24 AU (inactive).

As to `Nc1ccc(C(=O)Oc2ccccc2)c(O)c1`, the fold change in test [1] (setting [8]) was 0.872 (inactive); in test [1] (setting [9]) it was 1.07. The figures for the cell count in test [1] (setting [10]) and in test [1] (setting [11]) were 9720 and 11100, respectively. Moreover, the remaining NAD in test [2] is 10 nM (inactive). Also, in test [3], the luciferase signal is 84 AU (inactive).

`CCOC(=O)C1=C(C)NC(C)=C(C(=O)OCC)C1c1ccccc1/C=C/C(=O)OC(C)(C)C`: the fold change was 0.814 (inactive) in test [1] (setting [8]) and 0.737 in test [1] (setting [9]). Moreover, the figures for the cell count in test [1] (setting [10]) and in test [1] (setting [11]) were 7100 and 8720, respectively. The z-score was -0.103 (inactive) and 0.874 (inactive) in test [4] (setting [12]); 0.213 and 0.0479 in test [4] (setting [13]); -1.98 (inactive) in test [5].

Consider `CN(C)CCCSc1ccccc1NC(=O)/C=C/c1ccccc1`, for which the fold change in test [1] (setting [8]) is 0.891 (inactive) and 1.14 (inactive); in test [1] (setting [9]), 0.895 and 0.508. Also, the cell count in test [1] (setting [10]) was 7810 and 9010; in test [1] (setting [11]) it was 8770 and 7880. In addition, the z-score was 0.109 (inactive) in test [4] (setting [12]); -0.0543 in test [4] (setting [13]); -0.09 (inactive) and 0.525 (inactive) in test [5].

Take `NC[C@H]1O[C@H](O[C@H]2[C@H](O)[C@@H](O[C@H]3O[C@H](CO)[C@@H](O)[C@H](N)[C@H]3O)[C@H](N)C[C@@H]2N)[C@H](N)[C@@H](O)[C@@H]1O`: the fold change in test [1] (setting [8]) is 0.901 (inactive); in test [1] (setting [9]), 2.25. Moreover, the cell count is 11700 in test [1] (setting [10]) and 13000 in test [1] (setting [11]). The remaining NAD in test [2] was 10 nM (inactive). Moreover, the luciferase signal in test [3] was 76 AU (inactive).

On to `CC(C)(Oc1ccc(CCNC(=O)c2ccc(Cl)cc2)cc1)C(=O)O`, for which the fold fluorescence in test [6] was 9.76 [at 138.2 µM] (inactive). For the same compound, the call in test [7] was inactive. In addition, the z-score is -0.161 (inactive) and 0.38 (inactive) and -0.46 (inactive) in test [4] (setting [12]); -0.148 and 0.0926 and -0.592 in test [4] (setting [13]); 0.225 (inactive) and 0.83 (inactive) in test [5]. Also, the remaining NAD in test [2] is 10 nM (inactive). Besides, in test [3], the luciferase signal was 40 AU (inactive).

On to `CO[C@@]1(NC(=O)C(C(=O)O)c2ccc(O)cc2)C(=O)N2C(C(=O)O)=C(CSc3nnnn3C)CO[C@@H]21` (stereo partly drawn), for which the values for the fold change in test [1] (setting [8]) and in test [1] (setting [9]) were 0.852 (inactive) and 0.729, respectively. In addition, the cell count is 11300 in test [1] (setting [10]) and 13300 in test [1] (setting [11]). In addition, in test [2], the remaining NAD is 10 nM (inactive). For the same compound, the luciferase signal in test [3] is 32 AU (inactive).

Take `CC1CCN(CCCC(=O)c2ccc(F)cc2)CC1`: the fold change in test [1] (setting [8]) is 0.922 (inactive) and 0.888 (inactive) and 0.964 (inactive); in test [1] (setting [9]), 0.574 and 0.823 and 1.18. The cell count in test [1] (setting [10]) is 9000 and 9720 and 9030; in test [1] (setting [11]), 9760 and 10900 and 9370. Also, the z-score in test [5] was 0.28 (inactive) and -0.14 (inactive).

For the compound `O=C(c1ccc(F)cc1)C1CCN(CCn2c(=S)[nH]c3ccccc3c2=O)CC1`, the fold change in test [1] (setting [8]) is 0.921 (inactive) and 0.889 (inactive); in test [1] (setting [9]), 1.65 and 1.01. In addition, the cell count is 8480 and 7360 in test [1] (setting [10]); 9210 and 8290 in test [1] (setting [11]). For the same compound, in test [5], the z-score was -0.715 (inactive) and -0.61 (inactive).
